# Source: publication PMC7862700, “An all-to-all approach to the identification of sequence-specific readers for epigenetic DNA modifications on cytosine”
# What was measured:
# Assay in all cases: DAPPL (digital affinity profiling via proximity ligation, sequencing); 10 mM Tris-HCl pH 7.5, 50 mM NaCl, 1 mM DTT, 4% glycerol, room temperature, 30 min; GST-TFs on glutathione beads, 16-mer random dsDNA library, 0.1% formaldehyde crosslink after washing; high values mean tight binding
# [1] = molecular target: T1, FLI1 (Homo sapiens, UniProt Q01543 1-452); settings: protein: recombinant; tags: N-terminal GST; dsDNA, one strand shown
# T1 sequence: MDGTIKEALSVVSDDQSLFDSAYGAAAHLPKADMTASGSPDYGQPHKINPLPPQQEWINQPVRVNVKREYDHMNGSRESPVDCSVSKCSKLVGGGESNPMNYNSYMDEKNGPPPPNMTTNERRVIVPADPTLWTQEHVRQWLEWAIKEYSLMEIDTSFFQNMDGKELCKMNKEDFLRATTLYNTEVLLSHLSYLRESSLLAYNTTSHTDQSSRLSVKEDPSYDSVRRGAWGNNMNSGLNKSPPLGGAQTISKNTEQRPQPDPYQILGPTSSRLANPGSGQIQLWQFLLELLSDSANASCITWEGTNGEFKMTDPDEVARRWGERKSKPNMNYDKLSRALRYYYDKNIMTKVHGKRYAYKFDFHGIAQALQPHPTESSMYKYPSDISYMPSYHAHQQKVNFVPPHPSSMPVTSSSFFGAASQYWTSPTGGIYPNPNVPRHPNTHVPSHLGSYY
# Outline: (§1)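 Binding signal is defined as a hexamer's read frequency for one factor over its frequency for the tag-only sample. To obtain reads, GST-fused human transcription factors were expressed in yeast, captured on glutathione beads, barcoded with DNA and pooled with that sample. Pools met 200 nmole of a 16-mer random double-stranded DNA library in Tris/NaCl/DTT/glycerol buffer for 30 min at room temperature before washing, 0.1% formaldehyde crosslinking, proximity ligation (BsaI/T4 ligase, 1 h, 37 °C), PCR and Illumina NextSeq500 sequencing.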
# [2] = molecular target: T2, ELK1 (Homo sapiens, UniProt P19419 1-428); settings: protein: recombinant; tags: N-terminal GST; dsDNA, one strand shown
# T2 sequence: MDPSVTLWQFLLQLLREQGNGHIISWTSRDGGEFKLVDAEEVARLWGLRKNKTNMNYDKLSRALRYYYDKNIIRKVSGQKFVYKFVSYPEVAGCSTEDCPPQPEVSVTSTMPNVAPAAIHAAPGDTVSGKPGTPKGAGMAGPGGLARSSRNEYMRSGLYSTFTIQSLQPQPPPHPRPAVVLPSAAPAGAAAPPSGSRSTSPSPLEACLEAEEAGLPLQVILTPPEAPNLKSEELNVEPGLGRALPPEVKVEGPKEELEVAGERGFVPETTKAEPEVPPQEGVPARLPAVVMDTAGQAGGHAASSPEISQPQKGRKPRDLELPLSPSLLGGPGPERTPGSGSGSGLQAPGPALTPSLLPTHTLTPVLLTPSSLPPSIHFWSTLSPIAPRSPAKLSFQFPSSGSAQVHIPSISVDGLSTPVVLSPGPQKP
# Outline: as §1
# [3] = molecular target: T3, GABPA (Homo sapiens, UniProt Q06546 1-454); settings: protein: recombinant; tags: N-terminal GST; dsDNA, one strand shown
# T3 sequence: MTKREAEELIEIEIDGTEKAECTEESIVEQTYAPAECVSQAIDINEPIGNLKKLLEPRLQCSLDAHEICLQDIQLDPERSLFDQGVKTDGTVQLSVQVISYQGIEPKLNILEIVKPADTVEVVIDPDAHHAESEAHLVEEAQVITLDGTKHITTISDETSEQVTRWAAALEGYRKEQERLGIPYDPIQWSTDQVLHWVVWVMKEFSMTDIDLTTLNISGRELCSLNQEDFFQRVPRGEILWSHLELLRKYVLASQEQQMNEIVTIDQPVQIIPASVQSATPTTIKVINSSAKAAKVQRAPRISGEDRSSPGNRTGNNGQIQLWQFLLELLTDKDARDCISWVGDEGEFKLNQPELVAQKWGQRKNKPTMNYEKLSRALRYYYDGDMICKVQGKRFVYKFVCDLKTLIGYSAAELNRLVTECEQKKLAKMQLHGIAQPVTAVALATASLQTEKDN
# Outline: as §1
# [4] = molecular target: T4, ERG (Homo sapiens, UniProt P11308 1-479); settings: protein: recombinant; tags: N-terminal GST; dsDNA, one strand shown
# T4 sequence: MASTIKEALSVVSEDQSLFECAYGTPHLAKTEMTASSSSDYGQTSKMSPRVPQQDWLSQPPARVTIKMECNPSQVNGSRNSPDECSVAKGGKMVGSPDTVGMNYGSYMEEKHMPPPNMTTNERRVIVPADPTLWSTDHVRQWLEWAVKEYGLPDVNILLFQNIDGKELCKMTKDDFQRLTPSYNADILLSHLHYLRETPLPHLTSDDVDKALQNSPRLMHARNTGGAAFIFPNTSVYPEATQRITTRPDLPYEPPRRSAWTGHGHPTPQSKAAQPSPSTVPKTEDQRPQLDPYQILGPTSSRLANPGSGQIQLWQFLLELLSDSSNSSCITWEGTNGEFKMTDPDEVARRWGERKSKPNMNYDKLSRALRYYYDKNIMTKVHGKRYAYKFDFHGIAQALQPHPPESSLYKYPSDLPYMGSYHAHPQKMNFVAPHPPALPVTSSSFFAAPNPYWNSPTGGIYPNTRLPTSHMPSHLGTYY
# Outline: as §1
# [5] = molecular target: ELF1 (Homo sapiens, UniProt P32519 1-619); settings: protein: recombinant; tags: N-terminal GST; dsDNA, one strand shown
# Outline: as §1
# [6] = molecular target: T5, EHF (Homo sapiens, UniProt Q9NZC4 1-300); settings: protein: recombinant; tags: N-terminal GST; dsDNA, one strand shown
# T5 sequence: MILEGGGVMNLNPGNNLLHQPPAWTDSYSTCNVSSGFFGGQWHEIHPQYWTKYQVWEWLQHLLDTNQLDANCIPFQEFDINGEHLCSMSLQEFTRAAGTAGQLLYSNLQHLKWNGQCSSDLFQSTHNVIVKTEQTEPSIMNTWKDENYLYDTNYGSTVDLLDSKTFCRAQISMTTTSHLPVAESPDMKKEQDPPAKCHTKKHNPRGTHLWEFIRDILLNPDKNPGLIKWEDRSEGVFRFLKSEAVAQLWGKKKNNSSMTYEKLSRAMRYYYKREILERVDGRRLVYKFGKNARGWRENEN
# Outline: as §1
# [7] = molecular target: SPI1 (Homo sapiens, UniProt P17947 1-270); settings: protein: recombinant; tags: N-terminal GST; dsDNA, one strand shown
# Outline: as §1
# [8] = molecular target: SPIB (Homo sapiens, UniProt Q01892 1-262); settings: protein: recombinant; tags: N-terminal GST; dsDNA, one strand shown
# Outline: as §1
# [9] = molecular target: T6, ELK3 (Homo sapiens, UniProt P41970 1-407); settings: protein: recombinant; tags: N-terminal GST; dsDNA, one strand shown
# T6 sequence: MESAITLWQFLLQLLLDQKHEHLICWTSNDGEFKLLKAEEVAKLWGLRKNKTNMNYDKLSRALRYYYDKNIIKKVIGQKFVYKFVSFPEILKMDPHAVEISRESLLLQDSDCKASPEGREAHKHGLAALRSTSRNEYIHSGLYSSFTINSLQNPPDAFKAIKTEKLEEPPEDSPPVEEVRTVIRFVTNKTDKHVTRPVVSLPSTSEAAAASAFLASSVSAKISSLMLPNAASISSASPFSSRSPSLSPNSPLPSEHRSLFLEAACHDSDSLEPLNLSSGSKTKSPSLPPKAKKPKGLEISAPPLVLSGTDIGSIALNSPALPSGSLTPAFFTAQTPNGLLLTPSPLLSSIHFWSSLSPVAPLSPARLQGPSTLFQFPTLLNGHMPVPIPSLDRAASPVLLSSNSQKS
# Outline: as §1
# [10] = molecular target: T7, FEV (Homo sapiens, UniProt Q99581 1-238); settings: protein: recombinant; tags: N-terminal GST; dsDNA, one strand shown
# T7 sequence: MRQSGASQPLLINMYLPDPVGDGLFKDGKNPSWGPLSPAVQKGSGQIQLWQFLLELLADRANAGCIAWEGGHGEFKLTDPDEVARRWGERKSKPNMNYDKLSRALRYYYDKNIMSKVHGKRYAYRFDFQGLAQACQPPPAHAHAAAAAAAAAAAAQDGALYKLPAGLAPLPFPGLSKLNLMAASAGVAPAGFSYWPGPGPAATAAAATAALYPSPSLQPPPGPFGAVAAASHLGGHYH
# Outline: as §1
# [11] = molecular target: ETV5 (Homo sapiens, UniProt P41161 1-510); settings: protein: recombinant; tags: N-terminal GST; dsDNA, one strand shown
# Outline: as §1
# [12] = molecular target: HSF1 (Homo sapiens, UniProt Q00613 1-529); settings: protein: recombinant; tags: N-terminal GST; chain copies: 3; dsDNA, one strand shown
# Outline: as §1
# [13] = molecular target: T8, SPIC (Homo sapiens, UniProt Q8N5J4 1-248); settings: protein: recombinant; tags: N-terminal GST; dsDNA, one strand shown
# T8 sequence: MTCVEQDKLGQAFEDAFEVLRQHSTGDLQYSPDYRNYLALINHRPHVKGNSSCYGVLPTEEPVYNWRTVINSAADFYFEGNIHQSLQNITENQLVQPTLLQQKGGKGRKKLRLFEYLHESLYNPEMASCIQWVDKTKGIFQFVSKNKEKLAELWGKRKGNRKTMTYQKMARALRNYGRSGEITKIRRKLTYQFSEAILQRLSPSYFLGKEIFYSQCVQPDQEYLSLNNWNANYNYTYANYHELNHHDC
# Outline: as §1
# [14] = molecular target: ELF4 (Homo sapiens, UniProt Q99607 1-663); settings: protein: recombinant; tags: N-terminal GST; dsDNA, one strand shown
# Outline: as §1
# [15] = molecular target: T9, ELK4 (Homo sapiens, UniProt P28324-2 1-405); settings: protein: recombinant; tags: N-terminal GST; dsDNA, one strand shown
# T9 sequence: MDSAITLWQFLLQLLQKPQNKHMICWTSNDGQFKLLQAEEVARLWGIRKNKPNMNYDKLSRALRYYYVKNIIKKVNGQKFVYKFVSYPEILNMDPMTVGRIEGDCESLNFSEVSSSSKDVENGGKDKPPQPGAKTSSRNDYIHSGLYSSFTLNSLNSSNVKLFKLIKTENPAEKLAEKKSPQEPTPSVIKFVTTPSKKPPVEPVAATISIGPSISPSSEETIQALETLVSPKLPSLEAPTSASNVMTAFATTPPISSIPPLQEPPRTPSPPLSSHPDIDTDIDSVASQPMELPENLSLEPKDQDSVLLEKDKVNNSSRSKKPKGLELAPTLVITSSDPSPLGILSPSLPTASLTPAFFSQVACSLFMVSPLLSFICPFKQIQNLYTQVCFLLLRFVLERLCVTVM
# Outline: as §1
# [16] = molecular target: T10, ETV2 (Homo sapiens, UniProt O00321 1-342); settings: protein: recombinant; tags: N-terminal GST; dsDNA, one strand shown
# T10 sequence: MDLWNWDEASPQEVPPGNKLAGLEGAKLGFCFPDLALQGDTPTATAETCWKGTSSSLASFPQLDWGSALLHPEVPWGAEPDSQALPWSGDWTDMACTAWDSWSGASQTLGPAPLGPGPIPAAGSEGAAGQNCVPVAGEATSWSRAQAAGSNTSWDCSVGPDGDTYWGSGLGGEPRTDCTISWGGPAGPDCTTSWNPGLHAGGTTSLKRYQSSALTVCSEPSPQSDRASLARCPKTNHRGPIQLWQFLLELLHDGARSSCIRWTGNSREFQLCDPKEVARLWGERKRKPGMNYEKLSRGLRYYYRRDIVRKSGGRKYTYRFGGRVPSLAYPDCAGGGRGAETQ
# Outline: as §1
# [17] = molecular target: T11, ELF3 (Homo sapiens, UniProt P78545 1-371); settings: protein: recombinant; tags: N-terminal GST; dsDNA, one strand shown
# T11 sequence: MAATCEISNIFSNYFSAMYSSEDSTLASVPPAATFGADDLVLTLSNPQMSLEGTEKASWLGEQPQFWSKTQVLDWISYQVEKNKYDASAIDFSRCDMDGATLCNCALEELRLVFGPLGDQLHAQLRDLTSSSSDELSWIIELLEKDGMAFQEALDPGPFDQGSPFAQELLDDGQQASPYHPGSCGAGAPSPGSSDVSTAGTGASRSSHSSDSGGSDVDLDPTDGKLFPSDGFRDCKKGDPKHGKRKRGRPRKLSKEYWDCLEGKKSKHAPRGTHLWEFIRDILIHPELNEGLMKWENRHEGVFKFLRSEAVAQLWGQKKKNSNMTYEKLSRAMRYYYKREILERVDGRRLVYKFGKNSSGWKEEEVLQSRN
# Outline: as §1
# [18] = molecular target: CRX (Homo sapiens, UniProt O43186 1-299); settings: protein: recombinant; tags: N-terminal GST; dsDNA, one strand shown
# Outline: as §1
# [19] = molecular target: ETV1 (Homo sapiens, UniProt P50549 1-477); settings: protein: recombinant; tags: N-terminal GST; dsDNA, one strand shown
# Outline: as §1
# SPIB, sequence (Q01892 whole entry): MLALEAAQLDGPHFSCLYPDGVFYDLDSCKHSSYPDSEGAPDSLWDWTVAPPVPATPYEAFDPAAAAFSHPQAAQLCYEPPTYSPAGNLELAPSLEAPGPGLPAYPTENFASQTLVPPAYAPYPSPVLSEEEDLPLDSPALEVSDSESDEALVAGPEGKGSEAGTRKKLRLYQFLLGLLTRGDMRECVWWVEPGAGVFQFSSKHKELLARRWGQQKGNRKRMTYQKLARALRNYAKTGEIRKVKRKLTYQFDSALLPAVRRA
# ELF1, sequence (P32519 whole entry): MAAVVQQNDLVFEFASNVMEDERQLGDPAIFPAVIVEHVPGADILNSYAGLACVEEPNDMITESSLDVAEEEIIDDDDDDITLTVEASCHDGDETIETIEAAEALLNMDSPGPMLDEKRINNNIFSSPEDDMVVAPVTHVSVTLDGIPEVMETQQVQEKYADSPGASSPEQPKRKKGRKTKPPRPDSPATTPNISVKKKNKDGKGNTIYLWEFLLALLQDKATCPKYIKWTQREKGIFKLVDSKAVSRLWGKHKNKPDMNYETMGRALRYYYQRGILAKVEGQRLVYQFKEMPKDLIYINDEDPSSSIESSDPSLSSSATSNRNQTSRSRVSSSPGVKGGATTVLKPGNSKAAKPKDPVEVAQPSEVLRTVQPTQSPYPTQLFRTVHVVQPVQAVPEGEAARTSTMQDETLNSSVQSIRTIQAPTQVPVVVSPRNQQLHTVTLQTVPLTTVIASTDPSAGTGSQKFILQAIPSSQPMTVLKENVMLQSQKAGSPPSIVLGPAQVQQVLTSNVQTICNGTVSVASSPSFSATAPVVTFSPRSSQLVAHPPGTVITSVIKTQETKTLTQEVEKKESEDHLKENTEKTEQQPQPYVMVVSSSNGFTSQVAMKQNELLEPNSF
# CRX, sequence (O43186 whole entry): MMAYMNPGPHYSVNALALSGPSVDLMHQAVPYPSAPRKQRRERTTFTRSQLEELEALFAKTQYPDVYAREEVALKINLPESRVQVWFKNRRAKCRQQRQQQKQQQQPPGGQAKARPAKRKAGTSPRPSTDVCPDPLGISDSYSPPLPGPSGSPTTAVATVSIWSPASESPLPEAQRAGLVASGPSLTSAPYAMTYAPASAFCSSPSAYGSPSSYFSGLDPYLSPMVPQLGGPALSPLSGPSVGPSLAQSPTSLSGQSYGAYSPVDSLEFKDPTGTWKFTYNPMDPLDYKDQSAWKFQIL
# ETV1, sequence (P50549 whole entry): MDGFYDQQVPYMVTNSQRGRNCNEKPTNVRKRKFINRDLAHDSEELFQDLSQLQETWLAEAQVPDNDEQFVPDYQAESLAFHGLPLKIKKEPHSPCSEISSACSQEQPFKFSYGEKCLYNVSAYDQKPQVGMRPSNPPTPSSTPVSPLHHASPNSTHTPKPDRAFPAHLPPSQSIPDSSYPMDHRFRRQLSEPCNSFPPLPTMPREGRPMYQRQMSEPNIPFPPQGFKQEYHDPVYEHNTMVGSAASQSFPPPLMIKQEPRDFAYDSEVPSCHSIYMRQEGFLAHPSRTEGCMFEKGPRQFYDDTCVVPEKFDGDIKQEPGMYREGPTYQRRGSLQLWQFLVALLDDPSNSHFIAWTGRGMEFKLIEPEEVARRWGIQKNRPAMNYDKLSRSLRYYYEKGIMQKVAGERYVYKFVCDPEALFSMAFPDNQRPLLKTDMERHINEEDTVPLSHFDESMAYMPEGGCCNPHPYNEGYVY
# ETV5, sequence (P41161 whole entry): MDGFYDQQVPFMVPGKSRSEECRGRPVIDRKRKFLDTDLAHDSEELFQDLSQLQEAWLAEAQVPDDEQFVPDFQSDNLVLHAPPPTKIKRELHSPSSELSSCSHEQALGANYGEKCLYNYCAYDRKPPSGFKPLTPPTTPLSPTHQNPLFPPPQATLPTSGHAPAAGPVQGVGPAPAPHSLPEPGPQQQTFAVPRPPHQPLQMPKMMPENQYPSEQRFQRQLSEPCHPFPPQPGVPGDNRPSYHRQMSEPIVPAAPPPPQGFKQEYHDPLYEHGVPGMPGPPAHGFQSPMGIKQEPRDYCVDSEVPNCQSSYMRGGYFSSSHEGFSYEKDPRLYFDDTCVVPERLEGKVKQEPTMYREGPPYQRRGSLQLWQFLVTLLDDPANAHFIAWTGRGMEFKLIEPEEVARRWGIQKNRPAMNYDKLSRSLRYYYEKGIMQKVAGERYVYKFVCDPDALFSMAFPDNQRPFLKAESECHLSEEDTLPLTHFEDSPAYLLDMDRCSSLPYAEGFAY
# HSF1, sequence (Q00613 whole entry): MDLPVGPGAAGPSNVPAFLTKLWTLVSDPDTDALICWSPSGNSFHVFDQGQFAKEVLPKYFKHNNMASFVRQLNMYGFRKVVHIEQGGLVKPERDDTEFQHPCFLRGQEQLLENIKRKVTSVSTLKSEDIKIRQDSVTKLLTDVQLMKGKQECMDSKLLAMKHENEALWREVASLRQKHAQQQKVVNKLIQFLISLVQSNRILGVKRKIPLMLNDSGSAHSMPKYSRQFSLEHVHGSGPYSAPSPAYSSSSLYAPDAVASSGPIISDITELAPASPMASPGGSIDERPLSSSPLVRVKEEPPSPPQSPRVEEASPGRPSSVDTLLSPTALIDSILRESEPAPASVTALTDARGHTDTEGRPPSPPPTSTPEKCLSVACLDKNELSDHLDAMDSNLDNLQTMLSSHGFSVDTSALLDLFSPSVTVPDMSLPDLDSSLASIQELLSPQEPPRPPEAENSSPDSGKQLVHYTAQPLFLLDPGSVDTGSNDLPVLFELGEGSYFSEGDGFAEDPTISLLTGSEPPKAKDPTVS
# ELF4, sequence (Q99607 whole entry): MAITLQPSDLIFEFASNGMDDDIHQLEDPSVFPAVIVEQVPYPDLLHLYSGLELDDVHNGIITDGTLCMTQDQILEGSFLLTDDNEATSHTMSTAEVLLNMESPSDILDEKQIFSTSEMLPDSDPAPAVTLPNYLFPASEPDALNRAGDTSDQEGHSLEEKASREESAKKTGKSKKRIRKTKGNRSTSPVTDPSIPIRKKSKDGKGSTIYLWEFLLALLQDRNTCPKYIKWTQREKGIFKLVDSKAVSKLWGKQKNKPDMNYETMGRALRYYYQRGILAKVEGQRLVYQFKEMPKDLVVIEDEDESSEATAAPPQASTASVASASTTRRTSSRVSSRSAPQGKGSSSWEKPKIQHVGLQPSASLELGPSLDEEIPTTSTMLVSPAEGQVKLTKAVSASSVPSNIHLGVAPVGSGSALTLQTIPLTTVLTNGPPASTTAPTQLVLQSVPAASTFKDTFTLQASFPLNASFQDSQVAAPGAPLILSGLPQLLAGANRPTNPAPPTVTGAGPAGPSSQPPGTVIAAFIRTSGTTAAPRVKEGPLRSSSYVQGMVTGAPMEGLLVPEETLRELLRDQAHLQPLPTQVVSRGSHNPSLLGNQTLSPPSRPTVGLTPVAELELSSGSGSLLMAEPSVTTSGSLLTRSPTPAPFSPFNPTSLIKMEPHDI
sequence,measurement,setting,value
CGCTTT,binding signal,[1],"1.31 fold enrichment (6-mer frequency, TF over GST control)"
same,binding signal,[2],"1.1 fold enrichment (6-mer frequency, TF over GST control)"
same,binding signal,[3],"1.32 fold enrichment (6-mer frequency, TF over GST control)"
same,binding signal,[4],"1.15 fold enrichment (6-mer frequency, TF over GST control)"
same,binding signal,[5],"1.18 fold enrichment (6-mer frequency, TF over GST control)"
same,binding signal,[6],"1.19 fold enrichment (6-mer frequency, TF over GST control)"
same,binding signal,[7],"1.59 fold enrichment (6-mer frequency, TF over GST control)"
same,binding signal,[8],"1.4 fold enrichment (6-mer frequency, TF over GST control)"
same,binding signal,[9],"1.31 fold enrichment (6-mer frequency, TF over GST control)"
same,binding signal,[10],"1.18 fold enrichment (6-mer frequency, TF over GST control)"
same,binding signal,[11],"1.21 fold enrichment (6-mer frequency, TF over GST control)"
same,binding signal,[12],"1.11 fold enrichment (6-mer frequency, TF over GST control)"
same,binding signal,[13],"1.17 fold enrichment (6-mer frequency, TF over GST control)"
same,binding signal,[14],"1.31 fold enrichment (6-mer frequency, TF over GST control)"
same,binding signal,[15],"1.17 fold enrichment (6-mer frequency, TF over GST control)"
same,binding signal,[16],"1.09 fold enrichment (6-mer frequency, TF over GST control)"
same,binding signal,[17],"1.22 fold enrichment (6-mer frequency, TF over GST control)"
same,binding signal,[18],"1.37 fold enrichment (6-mer frequency, TF over GST control)"
same,binding signal,[19],"1.4 fold enrichment (6-mer frequency, TF over GST control)"
